From PubChem BioAssay (EPA / NIEHS)
“And” between values parts separate entries of the source, which are not always exact repeats. Identical values can stand only once. Inconclusive results are not listed. Some structures have more than one record in an assay (separate samples or runs), and their calls can disagree. The source made the active and inactive calls. Rule for the calls: active = hit-call score of the fitted dose curve at least 0.9, where 1 is the maximum; inconclusive = response in the unintended direction; inactive = score below 0.9.

Each compound was assayed against Bile acid receptor (Homo sapiens) (UniProt Q96RI1) (assay: OT_FXR_FXRSRC1_0480: Odyssey Thera (OT) 8-hour HEK293T Protein-Complementation Assay for Farnesoid X receptor/SRC-1 Co-activator (AID 2283383)).
Chain of Bile acid receptor (Homo sapiens) (Q96RI1 whole entry, looked up, the tested form may be a part): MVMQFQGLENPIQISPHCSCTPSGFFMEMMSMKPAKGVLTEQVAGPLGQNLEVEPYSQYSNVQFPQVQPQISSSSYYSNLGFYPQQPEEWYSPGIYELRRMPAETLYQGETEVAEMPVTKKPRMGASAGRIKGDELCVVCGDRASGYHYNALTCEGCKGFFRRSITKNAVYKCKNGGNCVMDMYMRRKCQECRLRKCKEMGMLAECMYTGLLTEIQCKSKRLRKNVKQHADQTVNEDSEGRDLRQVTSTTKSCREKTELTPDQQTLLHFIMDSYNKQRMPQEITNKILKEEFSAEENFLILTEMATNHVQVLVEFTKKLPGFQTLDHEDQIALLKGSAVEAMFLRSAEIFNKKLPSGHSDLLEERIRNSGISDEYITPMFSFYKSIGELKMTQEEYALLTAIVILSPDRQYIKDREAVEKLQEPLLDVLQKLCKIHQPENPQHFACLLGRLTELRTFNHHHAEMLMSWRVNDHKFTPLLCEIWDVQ
Experimental: OT_FXR_FXRSRC1_0480 is a cell-based assay that uses HEK293T, a human kidney cell line, with measurements taken at 8 hours after chemical dosing in a 384-well plate.OT_FXR_FXRSRC1_0480 is one of one assay component(s) measured or calculated from the OT_FXR_FXRSRC1_0480 assay. It is designed to make measurements of protein fragment complementation, a form of binding reporter, as detected with fluorescence intensity signals by Protein-fragment Complementation technology.Data from the assay component OT_FXR_FXRSRC1_0480 was analyzed into 1 assay endpoint. This assay endpoint, OT_FXR_FXRSRC1_0480, was analyzed in the positive analysis fitting direction relative to DMSO as the negative control and baseline of activity. Using a type of binding reporter, measures of receptor for gain-of-signal activity can be used to understand the binding at the pathway-level as they relate to the gene NR1H4. Furthermore, this assay endpoint can be referred to as a primary readout, because the performed assay has only produced 1 assay endpoint. To generalize the intended target to other relatable targets, this assay endpoint is annotated to the nuclear receptor intended target family, where the subfamily is non-steroidal.
Protein-fragment complementation assay, or PCA, is a method for the identification and quantification of protein-protein interactions. In the PCA, the proteins of interest ("bait" and "prey") are each covalently linked to fragments of a third protein (e.g. DHFR, which acts as a "reporter"). Interaction between the bait and the prey proteins brings the fragments of the reporter protein in close proximity to allow them to form a functional reporter protein whose activity can be measured.

SMILES | outcome | AC50
Cc1ccc(C(C)C)cc1 | inactive | –
Cc1cn([C@H]2C[C@H](N=[N+]=[N-])[C@@H](CO)O2)c(=O)[nH]c1=O | inactive | –
O=C(Nc1ccc(Cl)cc1)Nc1ccc(Cl)c(Cl)c1 | inactive | –
CCCCCCCCCCCO | inactive | –
COc1cc(C(=O)NC2CCN(C)CC2)ccc1Nc1ncc2c(n1)N(C1CCCC1)CC(F)(F)C(=O)N2C | – | 11 µM (active)
O=c1ccc2ccccc2o1 | inactive | –
Cc1cc2c(cc1C(F)(F)F)N(C(=O)Nc1ccc(Oc3cccnc3C)nc1)CC2 | – | 19.1 µM (active)
O=C(O)Cn1c(=O)n(Cc2ccc(Br)cc2F)c(=O)c2ccc(Cl)cc21 | inactive | –
CCCCOC(=O)c1ccc(O)cc1 | – | 50 µM (active) and 31 µM (active)
CCCC(=O)OCCC(C)C | inactive | –
O=C(OCCCCCCOC(=O)c1ccccc1)c1ccccc1 | – | 50 µM (active)
OC12N=C(c3ccccc3)SC1Cc1cc(Cl)ccc12 (stereo not given) | – | 71.7 µM (active)
CC1=CC(=O)/C(=C(/C)O)C(=O)O1 | inactive | –
CC[C@H](NC(=O)c1cc(F)ccc1NS(=O)(=O)c1cccc2cccnc12)c1ccccc1 | – | 31.9 µM (active)
O=c1c(-c2ccc(O)cc2)coc2cc(O)cc(O)c12 | inactive | 12.5 µM (active) and 11.5 µM (active) and 13.4 µM (active)
CCCCCCCCOc1ccc(C(=O)c2ccccc2)c(O)c1 | inactive | –
CCCOC(=O)c1cc(O)c(O)c(O)c1 | inactive | –
C[C@]12CC[C@@H]3c4ccc(O)cc4CC[C@H]3[C@@H]1CCC2=O | inactive | –
Cc1oc2c(NC(=O)c3c(Cl)cccc3Cl)cccc2c1C(C)(C)O | inactive | –

SMILES | outcome | AC50
CC/C(=C(/CC)c1ccc(O)cc1)c1ccc(O)cc1 | inactive | –
CN(C[C@@H](CC[N+]12CCC(C3CCCCC3)(CC1)CC2)c1ccc(Cl)c(Cl)c1)C(=O)c1cc(C(F)(F)F)cc(C(F)(F)F)c1 | – | 85.4 µM (active)
COc1cccc([C@H](O)C2CCN(CCc3ccc(F)cc3)CC2)c1OC | inactive | –
Cc1cccc2ccccc12 | inactive | –
O=C(O)c1ccccc1-n1cc(C(=O)O)c(=O)c2cc(Nc3c(F)cc(F)cc3Cl)c(Cl)cc21 | inactive | –
CCN(Cc1cccc(S(=O)(=O)O)c1)c1ccc(C(=C2C=CC(=[N+](CC)Cc3cccc(S(=O)(=O)O)c3)C=C2)c2ccccc2S(=O)(=O)[O-])cc1 | inactive | –
CCCCCCCCOC(=O)c1cc(O)c(O)c(O)c1 | – | 63.6 µM (active)
CC(C)(c1cc(Br)c(O)c(Br)c1)c1cc(Br)c(O)c(Br)c1 | – | 70 µM (active)
CCCCCCCCCCCCO | inactive | –
O=C1CCC(C2CCCCC2)CC1 | inactive | 33.1 µM (active) and 50 µM (active)
Cc1ccc2oc(CN(Cc3ccccc3)C(=O)Nc3c(F)cc(F)cc3F)c(-c3ccc(Cl)cc3)c2c1 | inactive | –
CCN(Cc1cccnc1)C(=O)c1cccc(Cl)c1[C@]1(C)C(=O)N(Cc2ccc(OC)cc2OC)c2ccc(Cl)cc21 | – | 0.278 µM (active)
CCN(CC)C(=O)c1cc(S(=O)(=O)Cc2ccccc2)c(N2CCC(c3ccccc3)CC2)cc1N(CC)CCN(C)C | – | 4.46 µM (active)
CC(C)(C)c1csc(-c2cc3cc(OCc4ccccc4CC(=O)O)ccc3o2)n1 | inactive | –
Cc1ncc(CO)c(CO)c1O | inactive | –
O=CCCCC=O | – | 40.2 µM (active)
O=C(O)Cc1cc(I)c(Oc2ccc(O)c(I)c2)c(I)c1 | inactive | –
CC1(C)NC(=O)N(c2ccc([N+](=O)[O-])c(C(F)(F)F)c2)C1=O | inactive | –
Cc1c2ccccc2c(C)c2c1ccc1ccccc12 | – | 14.3 µM (active)
